GLS inh = qHTS for Inhibitors of Glutaminase (GLS); GLS enzymatic activity, qHTS titration; Potency, µM (titrated, usually from 45.5 µM), without a hit: at the highest dose activity change, negative = inhibition, actives largely listed as inhibitors; hit rate 0.21% among 410,000; also: % is scaled to controls: 0 for no effect and ±100 for the full control effect
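hKGA; 45 mM KH2PO4 pH 8.2 + 0.02% Tween-20; cpd via pin tool; 1 mM Gln soln; GluOx/HRP/Amplex Red; RT 30 min; fluor. t0 & final.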
APEX1 inh = qHTS Assay for Inhibitors of the Human Apurinic/apyrimidinic Endonuclease 1 (APE1); DNA repair nuclease/redox regulator APEX1 (Homo sapiens), P27695; recombinant APE1, TAMRA/BHQ-2 abasic DNA cleavage fluorescence; Potency, µM (highest dose often 65.8 µM), for the others: top-dose activity change, negative = inhibition, most hits filed as inhibitors; hit rate 0.35% among 350,000; AID 2517, 2012;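 also: plate controls were vehicle for no effect and reference inhibitor for full effect; nearly all actives have a fitted effect of over 55% in size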
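Compound pre-exposure to 0.75 nM APE1, 15 min at ambient temperature. Reaction initiated with 50 nM TAMRA/BHQ-2 THF substrate, read immediately in kinetic mode, 525 nm excitation, 598 nm emission.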
POLH inh = qHTS for Inhibitors of Polymerase Eta; hit rate 1.2% among 390,000; recombinant Pol eta, fluorescent DNA replication assay; Potency, µM (highest dose often 114 µM), for the others: at the top dose activity change, negative = inhibition, usual class: inhibitors; DNA polymerase eta (Homo sapiens), Q9Y253; also: % is scaled to controls: 0 for no effect and ±100 for the full control effect
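Pol eta at 10 nM preincubated with compounds 15 min at room temperature; reaction started with fluorescent substrate (50 nM final) and read kinetically at 0 and 10 min.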
Pol iota inh = qHTS for Inhibitors of Polymerase Iota; DNA polymerase iota (Homo sapiens), Q9UNA4; Pol iota fluorescent replication assay, 10 min; Potency, µM (top dose mostly 115 µM), for inactives: at the top dose activity, negative = inhibition, most hits filed as inhibitors; hit rate 1% among 390,000; AID 588590, 2011
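Fluorescent replication assay read twice, at 0 min and 10 min after adding 50 nM (final) substrate. Enzyme (10 nM) and compounds were first incubated 15 min at room temperature; enzyme-free buffer wells were negative controls.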
POLB inh = qHTS Assay for Inhibitors of DNA Polymerase Beta | P06746 | Pol beta primer extension/strand displacement, fluorescence kinetic | Potency, µM (titrated, usually from 114 µM), for the others: top-dose activity change, negative = inhibition, usual class: inhibitors | hit rate 1.3% among 340,000 | AID 485314, 2010; also: % is scaled to controls: 0 for no effect and ±100 for the full control effect
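Curves were derived by four-parameter Hill fits of normalized qHTS data. The kinetic fluorescent primer-extension read was taken at 0 and 10 min after 50 nM substrate, following a 15 min room-temperature preincubation of 10 nM enzyme with compounds.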
Pol kappa inh = qHTS for Inhibitors of Polymerase Kappa | hit rate 0.53% among 400,000 | Potency, µM (titrated, usually from 107 µM), for inactives: at the top dose activity, negative = inhibition, usual class: inhibitors | purified Pol kappa, fluorescent DNA synthesis assay, 10 min; also: % is scaled to controls: 0 for no effect and ±100 for the full control effect
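Fluorescent qHTS in 1536-well format: enzyme (10 nM) and compound sat 15 min at room temperature before 50 nM substrate (final) was added. Signal taken at 0 and 10 min; no-enzyme buffer wells were negative controls.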
Active calls of the source: *; ? = inconclusive; . = no result shown; [ ] = remark or other dose. In the library only some 2.4% were active in any assay of this set; here they are far more common. Calls follow the shape of the dose curve; as a rule, active = well fitted curve in the direction sought with a large enough effect; inconclusive = small, poorly fitted or top-dose-only effect, or another doubt; inactive = no such curve, though single readings can be large; an effect the other way counts as inactive or inconclusive. Potency is read from the fitted curve at half-maximal effect.

SMILES	GLS inh	APEX1 inh	POLH inh	Pol iota inh	POLB inh	Pol kappa inh
O=[N+]([O-])c1ccccc1S(=O)(=O)Nc1ccc(S(=O)(=O)Nc2nccs2)cc1	2.5%	14.2%	0.3%	?	1.4%	2.8%
Cc1ccc(S(=O)(=O)Nc2ccccc2C(O)c2ccccc2)cc1 (stereo unspecified)	-14.0%	1.1%	-9.3%	56.9%	2.1%	-6.6%
Cc1ccc(OCCOCCn2cnc3ccccc3c2=O)c([N+](=O)[O-])c1	9.1%	-4.4%	-4.6%	24.0%	83.1%	-2.8%
COC1=C(Br)C(=O)c2ncccc2C1=O	?	.	3.16µM*	1.26µM*	.	-11.0%
CCN(C(=O)COc1ccc(C(C)=O)cc1)c1cccc2ccccc12	-19.8%	12.0%	-9.2%	11.8%	.	-6.5%
O=C(Nc1sc2c(c1C(=O)O)CCCCC2)c1ccccc1	-16.5%	4.0%	-6.0%	49.8%	14.9%	10.5%
CCCc1ccc(C(=O)NNC(=O)c2ccc(Br)cc2)cc1	-6.5%	0.7%	?	?	44.7µM*	-21.3%
Cc1c(Cl)cnc(NC(=O)COC(=O)C2CC2)c1Cl	-12.7%	-3.1%	?	-13.8%	.	-23.8%
CCOC1CCCC(n2cnc3c(=S)nc[nH]c32)O1 (stereo unspecified)	?	.	17.8µM*	?	.	-12.2%
COc1ccc(/C=C2\SC(=S)N(NS(=O)(=O)c3ccccc3)C2=O)c(OC)c1	25.2%	44.9%	?	-0.8%	-22.0%	2.7%
O=C(NC1CCCC1)c1sc(=S)n2c1[nH]c(=O)c1ccccc12	5.9%	-4.2%	56.2µM*	?	?	-24.3%
COc1ccc(OC)c(C(=O)COC(=O)c2cccnc2Cl)c1	1.3%	-9.2%	2.3%	20.0%	29.2%	-18.8%
CC(NS(=O)(=O)c1ccccc1)C(=O)NCc1ccco1 (stereo unspecified)	-10.6%	?	?	39.8µM*	?	?
CCOC(=O)COc1ccc(/C=C2/SC(=Nc3ccccc3)N(Cc3cccnc3)C2=O)cc1OC	-6.1%	3.7%	-15.6%	-7.1%	6.8%	3.5%
Cn1c2cc(Br)sc2c2cnn(Cc3ccc(F)cc3F)c(=O)c21	-3.7%	-5.8%	-12.1%	-28.5%	.	-11.8%
CCOc1ccc(C(=O)N/N=C/c2cc([N+](=O)[O-])cs2)cc1	0.7%	-5.0%	32.6%	35.5µM*	14.1µM*	-28.0%
CCN(c1cc(C)cc(C)c1)S(=O)(=O)c1nnc(NC(=O)c2ccco2)s1	-0.1%	71.6%	-2.7%	-5.4%	-4.0%	-10.2%
CC(C)c1cc(C(=O)OCC(=O)N2CCN(C(=O)c3ccco3)CC2)c(O)c(C(C)C)c1	-3.5%	-10.2%	-11.7%	-19.2%	-8.3%	-1.1%
COc1cc2ccc(=O)oc2c(O)c1O	63.3%	?	-4.1%	?	.	50.1µM*
NC(=O)c1ccsc1NC(=O)COC(=O)c1ccccc1F	-5.9%	6.0%	-6.7%	79.4µM*	.	-2.7%
COc1ccccc1NS(=O)(=O)c1cc(NC(=O)CNC(=O)c2cc(C)cc(C)c2)ccc1C	13.3%	13.8%	-14.8%	2.3%	-1.3%	-11.4%
NCCNC(=O)c1c(NC(=O)c2ccccc2)sc2c1CCCC2	3.0%	35.5%	-13.4%	0.8%	0.0%	-10.3%
Cc1cc(N2CCN(c3cccc(C)c3C)CC2)n2cnnc2n1	2.0%	.	-16.8%	?	0.159µM*	-27.7%
O=c1cc(-c2ccccc2)oc2cc(O)c(O)cc12	.	?	.	.	.	3.16µM*
O=C(NCc1ccccc1)OC1CC2CC1[C@H]1CCCCN1C2=O (stereo partly specified)	2.5%	.	.	.	.	.
SMILES	GLS inh	APEX1 inh	POLH inh	Pol iota inh	POLB inh	Pol kappa inh
NC(=O)[C@@H]1CCCCNc2c(I)cc([N+](=O)[O-])cc2C(=O)N[C@@H](CCC(=O)O)C(=O)N[C@@H](CO)C(=O)N1	-13.4%	?	6.31µM*	17.8µM*	0.1%	50.1µM*
C/C=C(/C)C(=O)Nc1cccc(C2=NOC3(C2)C[C@H](C(N)=O)N(C(=O)Cc2ccc([N+](=O)[O-])cc2)C3)c1 (stereo partly specified)	-5.2%	-1.8%	-21.4%	-3.9%	-0.5%	0.6%
O=C1/C(=C\c2ccco2)SC(=S)N1c1ccccc1	2.0%	22.4µM*	?	?	28.2µM*	-25.0%
O=C(N/N=C/c1ccccc1O)NC12CC3CC(CC(C3)C1)C2	3.0%	-21.9%	-12.3%	-10.3%	2.3%	-2.6%
O=S(=O)(O)c1cccc2cccc(Nc3ccccc3)c12	2.0%	.	20µM*	28.2µM*	.	?
COc1cc(C(=O)/C=C/Nc2ccc(NC(C)=O)cc2)cc(OC)c1OC	1.2%	2.6%	-20.8%	-9.9%	70.8µM*	-12.8%
COc1ccc(/C=N\NC(=O)c2cc3c(ccc4ccccc43)o2)cc1O	2.1%	?	50.1µM*	28.2µM*	-20.4%	-18.4%
CCN(CC)CCN(C(=O)c1ccco1)c1nc2cc(C)cc(C)c2s1	12.2%	.	-3.7%	-23.8%	56.2µM*	-21.2%
Cc1[nH]n(-c2ccccc2)c(=O)c1N=Nc1c(O)cc(S(=O)(=O)N(C)C)c2ccccc12	58.9%	19.1%	89.1µM*	30.1%	.	-9.1%
CCOc1ccccc1NC(=O)CSc1nnnn1Cc1ccccc1	-0.1%	-3.9%	-18.2%	24.5%	3.8%	3.7%
COC(=O)C1=C(SC)N(c2ccccc2)C(c2ccccc2)CC1=O (stereo unspecified)	10.5%	3.4%	-1.7%	13.4%	0.3%	89.1µM*
COC(=O)c1nc(NC(=O)C(C)(C)C)n[nH]1	4.3%	1.7%	1.8%	79.4µM*	0.8%	-8.2%
COc1cc(CCC(O)CC(=O)CCc2ccccc2)ccc1O (stereo unspecified)	16.8%	14.1µM*	-11.9%	79.4µM*	25.1µM*	-22.5%
CN(C(=O)COC(=O)c1n[nH]c(=O)c2ccccc12)c1ccccc1	-0.6%	21.0%	-14.9%	5.8%	.	-9.7%

Source: PubChem BioAssay
